# PubChem BioAssay (NCATS)
# “And” between values parts separate entries of the source, which are not always exact repeats. Equal entries are not always repeated. Records with an inconclusive call do not appear. Unmarked numbers belong to inactive results. The source made the active and inactive calls. Calls come from the whole dose curve; as a rule, active = well fitted activation curve with a large enough effect; inconclusive = small, poorly fitted or top-dose-only effect; inactive = no such curve, though single readings can be large or run the other way.
# Target: Cellular tumor antigen p53 (Homo sapiens) (UniProt P04637)
# Sequence (P04637 whole entry, looked up): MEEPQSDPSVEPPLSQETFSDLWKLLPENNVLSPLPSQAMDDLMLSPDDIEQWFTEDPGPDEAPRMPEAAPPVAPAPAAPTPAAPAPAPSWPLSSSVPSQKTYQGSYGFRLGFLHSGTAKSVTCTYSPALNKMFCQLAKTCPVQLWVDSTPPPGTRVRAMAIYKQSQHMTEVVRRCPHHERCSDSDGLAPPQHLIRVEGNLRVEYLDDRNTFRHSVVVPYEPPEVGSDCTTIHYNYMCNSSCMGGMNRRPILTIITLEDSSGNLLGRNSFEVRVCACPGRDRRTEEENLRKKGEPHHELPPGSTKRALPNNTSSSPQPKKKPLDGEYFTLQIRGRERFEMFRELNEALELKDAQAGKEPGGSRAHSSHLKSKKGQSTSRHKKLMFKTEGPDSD
# Test: Primary qHTS for small molecule compounds that upregulate eGFP-tagged delta133p53alpha (in N-terminal) cells. (AID 2060322); note: nearly all actives have a fitted effect of over 75% in size;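 for activation: cells pre-induced with doxycycline then dosed without doxycycline; series mostly up to about 56 µM; 0% = DMSO vehicle and 100% = reference activator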
# Settings: NCI-H358 eGFP-delta133p53alpha fluorescence, 24 h; activation: hits give high values
# Summary of the method: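 NCI-H358 cells pre-induced 24 h with 10 ng/ml doxycycline for eGFP-delta133p53alpha, plated dox-free and exposed 24 h at 37C to titrated compounds. Fixed, Hoechst-stained; gated GFP peak intensity by laser scanning cytometry, normalized to DMSO (0%) and 57.5 uM 5-azacytidine (100%).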
# Potency is the fitted concentration of half-maximal effect.
SMILES,activation,Potency
c1cc2c(cc1[C@H]1OC[C@H]3[C@H]1CO[C@H]3c1ccc3c(c1)OCO3)OCO2,13.9%,–
CCCCCCCCCCCC[N+](C)(C)CCOc1ccccc1,–,21.9 µM (active)
Cc1cc(O)ccc1Cl,-17.5%,–
CCC(=O)CCCCC[C@@H]1NC(=O)[C@H]2CCCCN2C(=O)[C@H]([C@@H](C)CC)NC(=O)[C@H](Cc2cn(OC)c3ccccc23)NC1=O,-11.2%,–
CC(C)=CC1C(C(=O)OCc2cccc(Oc3ccccc3)c2)C1(C)C (centres undefined),25.4%,–
CC#C[C@]1(O)CC[C@H]2[C@@H]3C[C@H](C)C4=CC(=O)CC[C@]4(C)[C@H]3CC[C@@]21C,-4.18%,–
CCCC(C)(COC(N)=O)COC(=O)NC(C)C (centres undefined),-6.69% and 15.9%,–
C[C@H]([C@H](O)CCC(C)(C)O)[C@H]1CC[C@@]2(O)C3=CC(=O)[C@@H]4C[C@@H](O)[C@@H](O)C[C@]4(C)[C@@H]3CC[C@]12C,-1.72%,–
Oc1ccc2[nH]cc(CCCCN3CC=C(c4ccccc4)CC3)c2c1,22%,–
N[C@@H](Cc1ccc(Oc2cc(I)c(O)c(I)c2)c(I)c1)C(=O)O,11.7%,–
CN(C)CCc1c[nH]c2ccc(O)cc12,5.08%,–
COc1cc2cc(c1Cl)N(C)C(=O)C[C@H](OC(=O)C(C)C)[C@]1(C)O[C@H]1[C@H](C)[C@@H]1C[C@@](O)(NC(=O)O1)[C@H](OC)C=CC=C(C)C2,0.447%,–
C=C1C[C@H]2[C@H]3CCC(=O)[C@@]3(C)CC[C@@H]2[C@@]2(C)C=CC(=O)C=C12,3.97%,–
C[C@@H]1CC2=CC(=O)CC[C@@H]2[C@H]2CC[C@@]3(C)[C@@H](CC[C@]3(C)O)[C@@H]21,-3.35%,–
c1ccc2c(c1)Nc1ccccc1S2,13% and 14.2%,–
N#Cc1nn(-c2c(Cl)cc(C(F)(F)F)cc2Cl)c(N)c1S(=O)C(F)(F)F (centres undefined),-2.51%,–
Cc1ccc2c(c1)C1CN(C)CCC1N2 (centres undefined),0.837%,–
Clc1ccc(CO/N=C(\Cn2ccnc2)c2ccc(Cl)cc2Cl)c(Cl)c1,-8.37%,–
C=CCN1CC[C@]23CCCC[C@H]2[C@H]1Cc1ccc(O)cc13,-6.69%,–
O=C1c2ccccc2C(=O)c2ccccc21,0%,–

SMILES,activation,Potency
ClCc1cccc(Cl)c1,5.02%,–
CNCC(=O)c1ccc(O)c(O)c1,8.47%,–
COC(=O)C(Cl)C(=O)OC,-13.4%,–
C#C[C@]1(O)C=C[C@@H]2[C@@H]3CCC4=CC(=O)CC[C@@H]4[C@H]3CC[C@@]21CC,-3.53%,–
COC1CC(=C(c2cccs2)c2cccs2)C[N+](C)(C)C1 (centres undefined),-5.86%,–
COP(=O)(OC)C(O)C(Cl)(Cl)Cl (centres undefined),-2.51%,–
CN(C)CCc1c[nH]c2cccc(OP(=O)(O)O)c12,-1.69%,–
CN1C(=O)CN=C(c2ccccc2)c2cc(Cl)ccc21,-7.34%,–
CC(C)Oc1cccc(NC(=O)c2ccccc2C(F)(F)F)c1,-17.6%,–
CC(C)(O)C=CC(=O)[C@](C)(O)[C@H]1[C@H](O)C[C@]2(C)[C@@H]3CC=C4[C@@H](C=C(O)C(=O)C4(C)C)[C@]3(C)C(=O)C[C@@]12C,–,34.3 µM (active)
Clc1ccc(C(c2ccc(Cl)cc2)C(Cl)(Cl)Cl)cc1,-11.9%,–
CCCN(CCC)C(=O)Cc1c(-c2ccc(Cl)cc2)nc2ccc(Cl)cn12,29.3%,–
CC[n+]1c(-c2ccccc2)c2cc(N)ccc2c2ccc(N)cc21,–,19.5 µM (active)
c1cc2c(c(N3CCNCC3)c1)OCCO2,-12.6%,–
COP(=S)(OC)Oc1cc(Cl)c(Cl)cc1Cl,-17.5%,–
C=CCOC(Cn1ccnc1)c1ccc(Cl)cc1Cl (centres undefined),6.69%,–
CO[C@H]1CCC(O[C@H]2C[C@H]([C@]3(C)CC[C@]4(C[C@H](O)[C@@H](C)[C@@H]([C@@H](C)C=C(C)C(=O)[C@H](C)C[C@H](C)C(=O)O)O4)O3)O[C@]3(O[C@@H]([C@H]4O[C@@](O)(CO)[C@H](C)C[C@H]4C)C[C@H]3C)[C@H]2C)O[C@H]1C (some centres undefined),20.4%,–
CCN(C(C)=O)c1cccc(-c2ccnc3c(C#N)cnn23)c1,-16.4%,–
C[C@]12Cc3cn[nH]c3C[C@@H]1CC[C@@H]1[C@H]2CC[C@@]2(C)[C@H]1CC[C@]2(C)O,-11.9%,–
